For part of these data: Entries with a potency or affinity are not part of this list. Active and inactive are the calls of the source.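 The calls were made as follows, unless noted: active = primary screen active and over 50% activation in each of two duplicate runs; inactive = the rest.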
How the values were obtained:
[1] = tested on: TRPC4 beta (transient receptor potential cation channel C4), mouse; test: activators of mouse TRPC4 channel, confirmation, cell-based, Fluo4 calcium, HEK293 TRPC4beta/mu-opioid, duplicates, 10 µM (AID 2426;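 active = fluorescence ratio normalized to control raised more than 50% in primary screen plus both repeat runs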;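 as to activation: percent rise of integrated ratio over buffer wells lacking compound which define 0%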); settings: Fluo4 calcium fluorescence, at 10 µM; stronger effect = higher value
[2] = tested on: transient receptor potential cation channel C4 beta (TRPC4), mouse; test: activators of mouse TRPC4 channel, confirmation, cell-based, second round, Fluo4, HEK293 TRPC4beta/mu-opioid, 1 µM (AID 2461); settings: Fluo4 calcium fluorescence, at 1 µM; stronger effect = higher value;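 as to activation: 0% = wells without test compound as baseline of integrated fluorescence ratio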
[3] = tested on: TRPC4 (transient receptor potential cation channel C4 beta), mouse; test: positive allosteric modulators of mouse TRPC4, confirmation, cell-based, second round, Fluo-4, HEK293 TRPC4beta/mu-opioid, 1 µM (AID 2554;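 active = primary screen hit whose fluorescence ratio, in both repeats, exceeds the weak agonist control mean by 3 SD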); settings: DAMGO EC20, Fluo-4 calcium flux, at 1 µM; stronger effect = higher value
[4] = tested on: TRPC4 beta (transient receptor potential cation channel C4), mouse; test: positive allosteric modulators of mouse TRPC4, confirmation, cell-based, Fluo-4, HEK293 TRPC4beta/mu-opioid (AID 2555;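 active = primary screen hit whose calcium fluorescence ratio, in both repeats, exceeds the weak agonist control mean by 3 SD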); settings: DAMGO EC20, Fluo-4 calcium flux, at 10 µM; stronger effect = higher value
[5] = biological target: Short transient receptor potential channel 4 (Mus musculus) (UniProt Q9QUQ5); test: inhibitors of mouse TRPC4 channel, confirmation, cell-based, Fluo4, HEK293 TRPC4beta/mu-opioid (AID 2636;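 active = calcium signal cut by more than 3 SD below the full-agonist control yet still positive, in both repeats and the earlier primary screen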); settings: DAMGO, Fluo4 calcium flux, at 10 µM; stronger effect = higher value
[6] = biological target: Short transient receptor potential channel 4 (Mus musculus) (UniProt Q9QUQ5); test: inhibitors of mouse TRPC4 channel, confirmation, cell-based, second round, Fluo4, HEK293 TRPC4beta/mu-opioid, 1 µM (AID 2637;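 active = calcium signal ratio cut to more than 3 SD under the fully stimulated control mean yet still positive, in both repeats and the primary screen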); settings: Fluo4 calcium flux, DAMGO, at 1 µM; stronger effect = higher value
[7] = biological target: Short transient receptor potential channel 4 (Mus musculus) (UniProt Q9QUQ5); test: TRPC4 positive allosteric modulators, dose response, cell-based, HEK293 TRPC4/mu-opioid, Fluo-4 calcium, EC20 DAMGO (AID 434941;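 active = earlier screen potentiator hit that boosts the TRPC4 ion channel at some dose, with a dose response; inactive = no potentiation, no dose response, or not a prior hit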;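 also: calcium entry triggered by an EC20 dose of DAMGO at the co-expressed mu-opioid receptor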)
[8] = biological target: Short transient receptor potential channel 4 (Mus musculus) (UniProt Q9QUQ5); test: mouse TRPC4 channel inhibitors, dose response, cell-based, HEK293 TRPC4/mu-opioid, Fluo-4 calcium (AID 434942;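 active = primary screen inhibitor hit that blocks the TRPC4 channel at some tested dose, yielding a dose curve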)
[9] = biological target: Short transient receptor potential channel 6 (Mus musculus) (UniProt Q61143); test: inhibition of mouse TRPC6 channel, confirmation, selectivity assay for TRPC4 inhibitor project, cell-based, HEK293, membrane potential dye, duplicate (AID 434948;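 active = active in primary screen and both duplicates, each dropping signal beyond three positive-control SD with fluorescence still positive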); settings: HEK293 TRPC6, membrane potential dye fluorescence, at 10 µM, stimulated with maximal-effect acetylcholine; stronger effect = higher value
[10] = biological target: Short transient receptor potential channel 6 (Mus musculus) (UniProt Q61143); test: activation of mouse TRPC6 channel, confirmation, selectivity assay for TRPC4 activator project, cell-based, HEK293, membrane potential dye, duplicate (AID 434950;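 active = membrane potential signal rise above negative control mean plus 3 SD in both duplicates, also active in the earlier TRPC4 screen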;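 as to activation: 0% = buffer only wells and 100% = acetylcholine maximal-effect wells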); settings: HEK293 TRPC6, membrane potential fluorescence, at 10 µM; stronger effect = higher value
[11] = biological target: Short transient receptor potential channel 6 (Mus musculus) (UniProt Q61143); test: TRPC6 potentiation by TRPC4 potentiator hits, confirmation, selectivity assay for TRPC4 potentiator project, HEK293 cells, membrane potential dye, duplicate (AID 434952;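 active = compound raising the membrane signal above positive-control mean plus 3 SD in both repeats, and a primary screen hit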); settings: HEK293 TRPC6, membrane potential dye fluorescence, at 10 µM, maximal acetylcholine added after compound; stronger effect = higher value
[12] = biological target: Short transient receptor potential channel 4 (Mus musculus) (UniProt Q9QUQ5); test: calcium flux activators in TRPC4/5HT1a cells, counter-screen for TRPC4 activator project, cell-based, second counter screen, HEK293 TRPC4/5HT1a, Fluo-4 (AID 434977;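 active = calcium signal rise above buffer-control mean plus 5 SD in both duplicates, and also a hit in the primary screen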;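 as to activation: plate controls were assay buffer for no effect and maximal serotonin response for full effect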); settings: Fluo-4 calcium flux, at 10 µM; stronger effect = higher value
[13] = calcium flux inhibitors in TRPC4/5HT1a cells, confirmation, counter-screen for TRPC4 inhibitor project, cell-based, second counter screen, HEK293 TRPC4/5HT1a, Fluo-4 (AID 434978;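 active = primary screen active whose calcium signal fell more than 3 SD beyond the full-serotonin control mean in both duplicate plates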;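 also: serotonin given first at submaximal then at maximal dose after compound preincubation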); settings: Fluo-4 calcium flux, at 10 µM, serotonin added to trigger calcium flux; stronger effect = higher value
[14] = tested on: TRPC4 (mouse), co-expressed with 5HT1a in HEK293; test: calcium flux potentiators in TRPC4/5HT1a cells, confirmation, counter-screen for TRPC4 potentiator project, cell-based, second counter screen, HEK293 TRPC4/5HT1a, Fluo-4 (AID 434979;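 active = signal rise over 3 SD above mean of control wells given weak agonist, in both repeats and first screen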); settings: Fluo-4 calcium flux, at 10 µM, serotonin added at its EC20 dose; stronger effect = higher value
[15] = calcium flux activation in mu-opioid HEK293 cells, confirmation, counter-screen for TRPC4 activator project, cell-based, HEK293 mu-opioid receptor line (AID 449723;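 active = hit in primary screen, with calcium signal over 5 SD above buffer well mean in both duplicates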;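 also: counter screen cells carry the mu-opioid receptor alone and lack TRPC4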); settings: Fluo-4 calcium fluorescence, at 10 µM; stronger effect = higher value
[16] = calcium flux enhancement in mu-opioid HEK293 cells, confirmation, counter-screen for TRPC4 allosteric potentiator project, cell-based, HEK293 mu-opioid receptor line (AID 449724;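 active = calcium signal rise more than 3 SD above the low-dose agonist control mean, in both duplicate plates and the primary screen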); settings: Fluo-4 calcium flux, at 10 µM, compound added before EC20 DAMGO stimulus; stronger effect = higher value

Measured: activation

Short transient receptor potential channel 6 (Mus musculus), sequence (Q61143 whole entry, looked up): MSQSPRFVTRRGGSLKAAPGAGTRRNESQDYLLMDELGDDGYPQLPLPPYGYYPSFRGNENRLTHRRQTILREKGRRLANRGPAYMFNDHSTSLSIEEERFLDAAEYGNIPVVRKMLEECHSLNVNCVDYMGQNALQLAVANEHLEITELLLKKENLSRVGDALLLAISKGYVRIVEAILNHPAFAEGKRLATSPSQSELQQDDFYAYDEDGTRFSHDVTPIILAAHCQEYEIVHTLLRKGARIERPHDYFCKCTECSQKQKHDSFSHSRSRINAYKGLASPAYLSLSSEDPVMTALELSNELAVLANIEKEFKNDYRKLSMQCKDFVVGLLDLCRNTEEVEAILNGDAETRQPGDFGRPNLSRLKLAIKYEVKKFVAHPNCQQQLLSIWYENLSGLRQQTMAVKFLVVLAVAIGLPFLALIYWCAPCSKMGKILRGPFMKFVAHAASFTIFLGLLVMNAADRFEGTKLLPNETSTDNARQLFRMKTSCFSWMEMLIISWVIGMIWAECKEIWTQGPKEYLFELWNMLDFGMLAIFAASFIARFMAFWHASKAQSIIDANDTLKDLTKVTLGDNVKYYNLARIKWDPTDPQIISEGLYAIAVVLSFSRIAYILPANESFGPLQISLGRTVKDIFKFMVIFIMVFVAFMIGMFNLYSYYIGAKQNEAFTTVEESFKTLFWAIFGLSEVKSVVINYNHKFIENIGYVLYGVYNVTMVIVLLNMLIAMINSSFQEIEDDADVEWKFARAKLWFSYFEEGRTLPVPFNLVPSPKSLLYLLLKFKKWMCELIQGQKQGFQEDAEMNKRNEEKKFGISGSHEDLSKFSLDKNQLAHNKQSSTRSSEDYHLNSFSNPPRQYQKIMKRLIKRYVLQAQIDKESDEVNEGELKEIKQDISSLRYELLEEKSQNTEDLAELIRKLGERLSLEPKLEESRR
Short transient receptor potential channel 4 (Mus musculus), sequence (Q9QUQ5 whole entry, looked up): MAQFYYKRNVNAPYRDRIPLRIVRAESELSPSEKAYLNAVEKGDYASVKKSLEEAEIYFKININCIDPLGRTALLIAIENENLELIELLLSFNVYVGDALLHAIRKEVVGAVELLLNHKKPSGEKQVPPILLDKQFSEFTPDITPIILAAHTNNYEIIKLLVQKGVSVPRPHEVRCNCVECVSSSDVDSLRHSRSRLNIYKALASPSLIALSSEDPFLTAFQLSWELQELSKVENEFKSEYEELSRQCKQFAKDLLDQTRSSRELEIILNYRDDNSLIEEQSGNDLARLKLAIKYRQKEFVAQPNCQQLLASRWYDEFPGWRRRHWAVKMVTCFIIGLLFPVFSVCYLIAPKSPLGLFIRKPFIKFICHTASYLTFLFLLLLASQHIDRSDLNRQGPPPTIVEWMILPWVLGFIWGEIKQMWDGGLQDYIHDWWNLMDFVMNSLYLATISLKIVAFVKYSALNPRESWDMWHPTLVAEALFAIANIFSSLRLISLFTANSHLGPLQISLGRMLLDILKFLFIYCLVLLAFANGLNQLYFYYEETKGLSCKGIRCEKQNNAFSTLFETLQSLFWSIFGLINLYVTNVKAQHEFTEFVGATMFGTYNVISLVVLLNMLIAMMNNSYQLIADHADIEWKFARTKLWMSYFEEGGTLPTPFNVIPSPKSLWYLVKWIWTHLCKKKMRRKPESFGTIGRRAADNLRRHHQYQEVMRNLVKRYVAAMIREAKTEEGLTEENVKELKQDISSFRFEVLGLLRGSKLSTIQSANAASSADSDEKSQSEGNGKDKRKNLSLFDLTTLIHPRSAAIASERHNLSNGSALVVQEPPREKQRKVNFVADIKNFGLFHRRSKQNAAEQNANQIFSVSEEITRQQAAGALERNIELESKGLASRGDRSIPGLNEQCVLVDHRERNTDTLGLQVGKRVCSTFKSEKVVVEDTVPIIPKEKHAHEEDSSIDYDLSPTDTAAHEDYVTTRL

CN(CCc1nc2ccc(Cl)cc2[nH]1)Cc1nc(CC2CC2)no1
active: [1] 115% | [12] 23.4%
inactive: [2] | [3] | [4] | [5] | [6] | [7] | [8] | [9] | [10] | [11] | [13] | [14] | [15] | [16]

Cc1cc(C)cc(C(=O)N(CCc2ccccc2)C2=CC3CCC(C2)N3C)c1 (stereo not given)
inactive: [3] | [4] | [5] | [6] | [7] | [8] | [9] | [11] | [12] | [13] | [14] | [15] | [16]
active: [1] 86% | [2] 57% | [10] 67%

COc1cc(/C=C/C(=O)c2ccc3c(c2)OCO3)cc(Cl)c1O
inactive: [2] | [3] | [4] | [5] | [6] | [7] | [8] | [9] | [11] | [13] | [14] | [16]
active: [1] 113% | [10] 427% | [12] 69.2% | [15] 122%

CN(C)CCCN(C(=O)c1ccc(S(=O)(=O)N(C)Cc2ccccc2)cc1)c1nc2cc3c(cc2s1)OCO3
inactive: [1] | [2] | [3] | [4] | [5] | [6] | [7] | [8] | [9] | [10] | [11] | [12] | [13] | [14] | [15] | [16]

Cc1cc(Cl)cc(C)c1OCCCCn1ccnc1
inactive: [2] | [3] | [4] | [5] | [6] | [7] | [8] | [9] | [11] | [13] | [14] | [15] | [16]
active: [1] 98% | [10] 42.5% | [12] 36.8%

COc1cc(OC)cc(C(=O)NC2CCCN(Cc3ccc(Cl)cc3)C2)c1 (stereo not given)
active: [1] 111% | [10] 44.5% | [12] 31.6%
inactive: [2] | [3] | [4] | [5] | [6] | [7] | [8] | [9] | [11] | [13] | [14] | [15] | [16]

Clc1ccc(OCCNCCc2ccccc2)cc1
active: [10] 53% | [12] 24.4%
inactive: [1] | [2] | [3] | [4] | [5] | [6] | [7] | [8] | [9] | [11] | [13] | [14] | [15] | [16]

O=C(CCC1CCCC1)c1c(O)c2ccccc2oc1=O
inactive: [2] | [3] | [4] | [5] | [6] | [7] | [8] | [9] | [11] | [13] | [14] | [16]
active: [1] 222% | [10] 25% | [12] 19.6% | [15] 51.5%

Cc1c(CN2CCC(n3nccc3NC(=O)C3CC3)CC2)[nH]c2ccccc12
active: [1] 138% | [10] 26%
inactive: [2] | [3] | [4] | [5] | [6] | [7] | [8] | [9] | [11] | [12] | [13] | [14] | [15] | [16]

Fc1ccc(C(c2nnnn2Cc2cccs2)N2CCN(C3CCCCC3)CC2)cc1 (stereo not given)
inactive: [3] | [4] | [5] | [6] | [7] | [8] | [9] | [11] | [13] | [14] | [15] | [16]
active: [1] 251% | [2] 67% | [10] 60.5% | [12] 22.7%

CC(=O)Nc1ccc(CN2CCCC(C(=O)c3cccc(C(F)(F)F)c3)C2)cc1 (stereo not given)
inactive: [2] | [3] | [4] | [5] | [6] | [7] | [8] | [9] | [11] | [12] | [13] | [14] | [15] | [16]
active: [1] 96% | [10] 29.5%

Cc1sc2nc(CSc3ccccc3)nc(NCCN(C)C)c2c1C
inactive: [2] | [3] | [4] | [5] | [6] | [7] | [8] | [9] | [10] | [11] | [13] | [14] | [15] | [16]
active: [1] 173% | [12] 15.2%

COc1ccc(C(CNC(=O)c2cc(SC)ccc2Cl)N(C)C)cc1 (stereo not given)
inactive: [3] | [4] | [5] | [6] | [7] | [8] | [9] | [11] | [12] | [13] | [14] | [15] | [16]
active: [1] 103% | [2] 77% | [10] 65%

CC(C)c1ccc(NC(=S)N(C)CCc2ccccn2)cc1
inactive: [1] | [2] | [3] | [4] | [5] | [6] | [7] | [8] | [9] | [10] | [11] | [13] | [14] | [15] | [16]
active: [12] 25.6%

CN(C)CCN(C(=O)c1cccc2ccccc12)c1nc2cc3c(cc2s1)OCO3
inactive: [1] | [2] | [3] | [4] | [5] | [6] | [7] | [8] | [9] | [10] | [11] | [12] | [13] | [14] | [15] | [16]

From PubChem BioAssay
